HIV Env fusion: inhibitors of HIV Env-mediated cell fusion | inhibition, % at 12.3 µM | 1.1% of 360,000 active | AID 651610 | HeLa-JRFL Env/CEM21 cell fusion, luciferase;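 active means mean replicate inhibition score of at least 50 and every replicate individually at or above 50; inconclusive means only one of the two criteria met; inactive means mean below 50 and not all replicates reaching 50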;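 further: 0% = plate neutral controls and 100% = maraviroc near 300 nM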
Wnt bcat act: activators of Wnt/beta-catenin signaling | AID 743398 | 1.2% of 300,000 active | activation, % at 9.35 µM | Wnt/beta-catenin reporter cell assay, activator, plate reader; in the data active means activation above about 30%, passing the limit was not always enough; inconclusive means no clear call, values can overlap the other calls;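 further: 0% = neutral control wells and 100% = positive control wells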
miR-122 sensor: inhibitors of miR-122 in Huh7 cells. 0.3% of 340,000 active. Huh7 miR-122 Renilla luciferase sensor, 48 h; neutral wells = 0, positive control = 100. AID 602342. activation (reporter increase), % at 12.5 µM;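 active means mean replicate activation score at least 90 and every replicate individually at or above 90; inconclusive means only one of the two criteria met; inactive means neither criterion met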;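 further: higher luciferase means less miR-122 activity so hits act as miR-122 inhibitors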
esBAF inh: SWI/SNF esBAF complex inhibition; mouse ES cells, Bmi1-luciferase knock-in reporter, 24 h; 100% = twice the neutral-well signal; reporter increase, % at 12.5 µM; 2% of 350,000 active; AID 602393; in the data active means activation above about 40%; inconclusive means no clear call, values can overlap the other calls;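 further: 0% = median of the plate's neutral control wells and 100% = double that signal; a rise in the Bmi1 reporter signal indicates esBAF inhibition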
MITF TRPM1 HTS: increases MITF-driven TRPM1 promoter luciferase signal; SK-MEL-5 TRPM1-promoter luciferase, 24 h; % of positive control, neutral wells = 0; activation, % at 12.5 µM; 0.75% of 300,000 active; AID 588334;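 active means mean activation of at least 80% with every replicate also reaching 80%; inconclusive means mean reaches 80% but some replicate falls short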;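 further: 0% = neutral control wells and 100% = parthenolide positive control wells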
esBAF Ring1 qPCR: esBAF inhibition confirmed by Ring1 de-repression | mouse ESC E14, Ring1 mRNA RT-qPCR fold change | shares compounds with esBAF inh | AID 743176 | fold change at 33 µM | 550 tested, under 10 active;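 active means Ring1 gene expression raised more than 2-fold over untreated cells in both replicates at either tested dose; inconclusive means only one replicate above 2-fold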;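 further: Ring1 transcript normalised to actin housekeeping signal by TaqMan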
Fgf4 repress: esBAF inhibition confirmed by Fgf4 repression | shares compounds with esBAF inh | mouse ESC E14, Fgf4 mRNA qPCR fold change; active compounds read low | Fgf4 expression fold change at 33 µM | 4% of 550 active | AID 743177;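 active means Fgf4 expression under 0.8 fold of control in both repeat measurements at one or both tested doses; inconclusive means under 0.8 fold in just a single repeat measurement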;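 further: Fgf4 transcript normalised to actin in duplex TaqMan qPCR; cells exposed to compound for 24 h before lysis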
esBAF Bmi1 qPCR: confirmation of esBAF inhibitors: Bmi1 de-repression in mouse ESCs | 550 tested, under 10 active | shares compounds with esBAF inh | AID 743180 | mouse ESE14 ES cells, Bmi1 mRNA qPCR fold; active compounds read high | fold change at 33 µM;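 active means Bmi1 expression fold change above 6 at either tested concentration, seen in replicate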;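 further: higher fold means more Bmi1 de-repression and stronger esBAF inhibition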
A549 tox SP: A549 cell cytotoxicity; AID 743188; 550 tested, under 10 active; shares compounds with esBAF inh; plate reader; cell viability change % (negative = cytotoxic), % at 25 µM, hits read low; call rule not given here
HepG2 tox SP: cytotoxicity in HepG2 cells. 4% of 550 active. activity change, negative = inhibition, % at 25 µM. plate reader; active compounds read low. shares compounds with esBAF inh; in the data active means activity change below about -50%
HEK293 tox SP: kills or reduces viability of HEK293 cells; shares compounds with esBAF inh; HEK293 cytotoxicity, plate reader; activity change, negative = inhibition, % at 25 µM, hits read low; 3% of 550 active; in the data active means activity change below about -38%, passing the limit was not always enough
The depositor's hits bear a star; [ ] = dose if it differs, or a comment. This is a sample that favours compounds with a hit; in the whole collection about 3.4% have one here.

Results for NC(=O)c1sc2nc(-c3cccs3)ccc2c1N ?
HIV Env fusion: 40; Wnt bcat act: 13; miR-122 sensor: 3; esBAF inh: 59*; MITF TRPM1 HTS: 14; esBAF Ring1 qPCR: 0.99; Fgf4 repress: 0.94; esBAF Bmi1 qPCR: 1.2; A549 tox SP: -9; HepG2 tox SP: -26; HEK293 tox SP: -9

How did CC1CCN(c2oc(-c3cccc4ccccc34)nc2C#N)CC1 do in these assays?
HIV Env fusion: -75; Wnt bcat act: -4; miR-122 sensor: -5; esBAF inh: 67*; MITF TRPM1 HTS: inconclusive; esBAF Ring1 qPCR: 0.97; Fgf4 repress: 0.95; esBAF Bmi1 qPCR: 1.5; A549 tox SP: -1; HepG2 tox SP: -53*; HEK293 tox SP: -19

What do the screens show for `COc1cc(CNc2nc3c(C)cc(C)cc3s2)ccc1O`?
HIV Env fusion: 5; Wnt bcat act: -3; miR-122 sensor: -1; esBAF inh: 3; MITF TRPM1 HTS: -1

How did CC(C)NC(=O)Nc1ccc2c(c1)C(=O)N([C@@H](C)CO)C[C@@H](C)[C@H](CN(C)C(=O)Nc1ccc(C(F)(F)F)cc1)OCCCC[C@@H](C)O2 do in these assays?
HIV Env fusion: 15[16.7 µM]; miR-122 sensor: -4[16.7 µM]; esBAF inh: 0

What do the screens show for `COc1ccc(CN(C)C[C@H]2Oc3ccc(NC(=O)Nc4ccccc4)cc3CC(=O)N([C@@H](C)CO)C[C@@H]2C)cc1`?
HIV Env fusion: -2[16.7 µM]; miR-122 sensor: 3[16.7 µM]; esBAF inh: 0

How did Cc1ccc(N2C(=O)CC(c3c[nH]c4ccccc34)C2=O)cc1 (stereo unspecified) do in these assays?
HIV Env fusion: -33; Wnt bcat act: -3; miR-122 sensor: -5; MITF TRPM1 HTS: 7

How did NC(=O)c1ccccc1-c1nc(-c2ccccc2)no1 do in these assays?
HIV Env fusion: -51; miR-122 sensor: -5; esBAF inh: 74*; esBAF Ring1 qPCR: 0.99; Fgf4 repress: 1.1; esBAF Bmi1 qPCR: 1.6; A549 tox SP: -8; HepG2 tox SP: -15; HEK293 tox SP: -7

What do the screens show for `Cc1noc(C)c1S(=O)(=O)N(C)C[C@H]1Oc2ccc(NC(=O)C3CCCCC3)cc2CC(=O)N([C@H](C)CO)C[C@@H]1C`?
HIV Env fusion: -12[16.7 µM]; miR-122 sensor: -1[16.7 µM]; esBAF inh: 5

How did CC(C)C#Cc1ccc2c(c1)O[C@H](CN(C)CC1CCOCC1)[C@H](C)CN([C@@H](C)CO)S2(=O)=O do in these assays?
HIV Env fusion: 6[16.7 µM]; miR-122 sensor: 30[16.7 µM]; esBAF inh: -4

How did Cc1ccc(S(=O)(=O)NCc2ccccc2)cc1C(=O)NC1CCC(C)CC1 (stereo unspecified) do in these assays?
HIV Env fusion: -26; Wnt bcat act: 21; miR-122 sensor: 30; esBAF inh: 74*; MITF TRPM1 HTS: 79; esBAF Ring1 qPCR: 1.1; Fgf4 repress: 0.9; esBAF Bmi1 qPCR: 1.5; A549 tox SP: -12; HepG2 tox SP: -1; HEK293 tox SP: -10

How did C[C@@H]1CCCCO[C@@H](CN(C)Cc2ccccc2)[C@H](C)CN([C@@H](C)CO)C(=O)c2cc(NC(=O)Nc3cccc4ccccc34)ccc2O1 do in these assays?
HIV Env fusion: 33[16.7 µM]; miR-122 sensor: 6[16.7 µM]; esBAF inh: -3

Results for COc1ccc(-c2nnn(Cc3ccccc3)n2)cc1 ?
HIV Env fusion: -49; Wnt bcat act: 15; miR-122 sensor: -1; esBAF inh: 79*; MITF TRPM1 HTS: 36; esBAF Ring1 qPCR: 1.1; Fgf4 repress: 0.87; esBAF Bmi1 qPCR: 1.3; A549 tox SP: -4; HepG2 tox SP: -1; HEK293 tox SP: 3

How did c1ccc(-c2cc3ccccc3[nH]2)cc1 do in these assays?
Wnt bcat act: 28; miR-122 sensor: 11; esBAF inh: 54*; MITF TRPM1 HTS: 96*; esBAF Ring1 qPCR: 0.96; Fgf4 repress: 1.1; esBAF Bmi1 qPCR: 1.2; A549 tox SP: -3; HepG2 tox SP: -24; HEK293 tox SP: -17

Results for CC(=O)Nc1ccc2nc(C)n(Cc3ccc(Cl)cc3)c(=O)c2c1 ?
miR-122 sensor: -2; esBAF inh: 55*; esBAF Ring1 qPCR: 1.6; Fgf4 repress: 0.81; esBAF Bmi1 qPCR: 1.3; A549 tox SP: -6; HepG2 tox SP: -12; HEK293 tox SP: -17

How did Cc1cc(C)c2nc(-c3ccccc3)ccc2c1 do in these assays?
HIV Env fusion: -121; Wnt bcat act: 14; miR-122 sensor: 0; esBAF inh: 63*; esBAF Ring1 qPCR: 0.93; Fgf4 repress: inconclusive; esBAF Bmi1 qPCR: 1.6; A549 tox SP: -13; HepG2 tox SP: -17; HEK293 tox SP: -9

Results for Cc1ccc2oc3nc(C)c(C(=O)O)cc3c(=O)c2c1 ?
miR-122 sensor: -6; MITF TRPM1 HTS: -9

Results for O=C1/C(=C/c2cccnc2)CCc2c1[nH]c1ccccc21 ?
HIV Env fusion: -92; Wnt bcat act: 5; MITF TRPM1 HTS: inconclusive

How did CCC(=O)Nc1ccc(NC(=O)c2ccc3c(c2)OCO3)cc1 do in these assays?
miR-122 sensor: 4; esBAF inh: -28; MITF TRPM1 HTS: -9

How did COc1cccc(NC(=O)c2ccccc2Br)c1 do in these assays?
HIV Env fusion: -38; Wnt bcat act: 4; miR-122 sensor: 3; esBAF inh: 57*; esBAF Ring1 qPCR: 1.3; Fgf4 repress: 1; esBAF Bmi1 qPCR: 1.4; A549 tox SP: -8; HepG2 tox SP: -23; HEK293 tox SP: -12

What do the screens show for `Cc1cccc(NC(=O)C2C3CCCCC32)c1` (stereo unspecified)?
HIV Env fusion: -41; Wnt bcat act: 7; miR-122 sensor: 5; esBAF inh: 67*; MITF TRPM1 HTS: 45; esBAF Ring1 qPCR: 0.95; Fgf4 repress: 0.87; esBAF Bmi1 qPCR: 1.6; A549 tox SP: -13; HepG2 tox SP: -4; HEK293 tox SP: -6

Results for Cn1c2ccccc2c(=O)c2cc(C#Cc3ccsc3)ccc21 ?
HIV Env fusion: -49; Wnt bcat act: 24; miR-122 sensor: -2; esBAF inh: 62*; MITF TRPM1 HTS: 63; esBAF Ring1 qPCR: 1.1; Fgf4 repress: inconclusive; esBAF Bmi1 qPCR: 1.4; A549 tox SP: -4; HepG2 tox SP: 8; HEK293 tox SP: -6

How did NC(=O)Nc1ccc(C(=O)OCC(=O)Nc2sccc2C(N)=O)cc1 do in these assays?
HIV Env fusion: 3; Wnt bcat act: 3; esBAF inh: -2; MITF TRPM1 HTS: 8

Results for CCCN(C)C[C@H]1OCCCC[C@@H](C)Oc2ccc(N(C)C)cc2C(=O)N([C@H](C)CO)C[C@H]1C ?
HIV Env fusion: -30[16.7 µM]; miR-122 sensor: 0[16.7 µM]; esBAF inh: 4

Bioassay records from PubChem BioAssay.
